Source: PubChem BioAssay (NCATS)
Results filed as inconclusive are left out. Active and inactive are the calls of the source. Calls follow the shape of the dose curve; as a rule, active = well fitted curve in the direction sought with a large enough effect; inconclusive = small, poorly fitted or top-dose-only effect, or another doubt; inactive = no such curve, though single readings can be large; an effect the other way counts as inactive or inconclusive.

Assays:
[1] = test system: Zika virus NS2B-NS3 protease (linked construct); experiment: Primary screen NINDS Rhodamine qHTS for Zika virus inhibitors (AID 1347160); also: nearly all actives have a fitted effect of over 55% in size
In short: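 Enzyme (25 nM, linked NS2B-NS3) was preincubated 15 min with compound in 10 mM Tris-HCl pH 8.0, 0.01% Tween 20. Rhodamine110 substrate (1.5 microM) was then added and fluorescence read at start and after 15 min.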

[2] = target: Glutathione peroxidase 1 (Homo sapiens) (UniProt P07203); experiment: Primary qHTS Assay for Inhibitors of Recombinant Selenoprotein Glutathione Peroxidase 1 (GPX1) (AID 1845191); also: nearly all actives have a fitted effect of over 65% in size; as to activity, negative = inhibition: % is scaled to controls: 0 for no effect and ±100 for the full control effect
Chain of Glutathione peroxidase 1 (Homo sapiens) (P07203 whole entry, looked up): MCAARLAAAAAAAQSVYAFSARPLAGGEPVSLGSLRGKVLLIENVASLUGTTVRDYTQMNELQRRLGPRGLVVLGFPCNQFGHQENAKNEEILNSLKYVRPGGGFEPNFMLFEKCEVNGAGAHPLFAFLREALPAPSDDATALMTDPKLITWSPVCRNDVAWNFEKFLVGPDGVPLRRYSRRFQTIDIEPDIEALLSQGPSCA
In short: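 NADPH consumption tracked by fluorescence at 340/450 nm between t=0 and t=15 min, room temperature. Final mix: 10 nM GPX1, 100 nM glutathione reductase, 1 mM GSH, 0.5 mM NADPH, 0.5 mM cumene hydroperoxide, 0.01% BSA; 30 min compound–enzyme preincubation.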

[3] = target: Phospholipid hydroperoxide glutathione peroxidase GPX4 (Homo sapiens) (UniProt P36969); experiment: Primary qHTS Assay for Inhibitors of Recombinant Selenoprotein Glutathione Peroxidase 4 (GPX4) (AID 1845192); also: nearly all actives have a fitted effect of over 65% in size
Chain of Phospholipid hydroperoxide glutathione peroxidase GPX4 (Homo sapiens) (P36969 whole entry, looked up): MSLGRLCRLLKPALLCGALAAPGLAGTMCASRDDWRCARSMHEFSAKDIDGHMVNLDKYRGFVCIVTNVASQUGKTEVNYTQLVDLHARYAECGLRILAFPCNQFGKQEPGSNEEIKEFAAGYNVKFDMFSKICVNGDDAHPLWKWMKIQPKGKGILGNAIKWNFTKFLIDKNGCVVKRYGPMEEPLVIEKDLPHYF
In short: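 NADPH consumption followed by fluorescence at 340/450 nm, t=0 and after 15 min at room temperature. Reaction started with cumene hydroperoxide (0.5 mM final) after 30 min compound–GPX4 preincubation; final 200 nM GPX4, 100 nM GR, 1 mM GSH, 0.5 mM NADPH.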

[4] = target: Luciferin 4-monooxygenase (Photinus pyralis) (UniProt P08659); experiment: Primary firefly luciferase (FLuc) qHTS assay for identification of artifact compounds. (AID 1845220); settings: outcome: dose series up to 54.1 µM unless noted; also: nearly all actives have a fitted effect of over 60% in size
In short: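 Compounds sat 15 min at room temperature with 10 uM luciferin and 10 uM ATP (pH 7.6 Tris acetate). Firefly luciferase (10 nM final) was then added, and luminescence was read 5 min later. Data normalized to no-enzyme and DMSO controls were Hill-fitted.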

[5] = Primary fluorescence-based thiol-reactive (MSTI) qHTS assay for identification of artifact compounds. (AID 1845221);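 also: thiol-reactive compounds lower the probe fluorescence signal; nearly all actives have a fitted effect of over 65% in size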
In short: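 MSTI probe at 4 uM final in 2% DMSO/PBS pH 7.4; compounds, 1 h at room temperature in dark. Fluorescence Ex/Em 525/598 nm, normalised to Acetyl-MSTI and MSTI, fitted to 4-parameter Hill.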

[6] = test system: Nanoluciferase (engineered Oplophorus gracilirostris luciferase); experiment: Primary Nanoluciferase (NLuc) qHTS assay for identification of artifact compounds. (AID 1845222);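 also: 0% = DMSO and -100% = no enzyme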
In short: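 Luminescence from secreted NLuc (filtered, 1:55-diluted S16 cell medium) read 5 min after Nano-Glo substrate; compounds preincubated 15 min, RT. Hill fits of inhibition normalized to DMSO and no-enzyme.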

[7] = Primary redox qHTS assay for identification of artifact compounds. (AID 1845223);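 also: 0% = DMSO and 100% = reference compound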
In short: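 Redox-cycling detection via DTT (250 uM final) oxidation coupled to Amplex Red (25 uM)/HRP (250 mU/mL) in HBSS. 15 min preincubation plus 30 min after DTT, room temperature. Ex/Em 525/598 nm; 4-parameter Hill fit against DMSO and 10 uM DA3003.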

CRL-7250 = normal cell line; experiment: Cytotoxic Profiling of Annotated Libraries Using Quantitative High-Throughput Screening (AID 1296008); settings: Five cell lines viability, CellTiter-Glo ATP luminescence, 48-72 h; max response: stronger effect = lower value; also: nearly all actives have a fitted effect of over 60% in size; also: potency is read from the fitted curve at half-maximal effect; as to max response: % is scaled to controls: 0 for no effect and ±100 for the full control effect
In short: (§1)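 Cytotoxicity was measured as CellTiter-Glo ATP luminescence, read after 10 min at room temperature. Compound treatment of the cells lasted 48 or 72 hr at 37 degrees Celsius in a qHTS format.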

NIH3T3 = experiment: as above; settings: Five cell lines viability, CellTiter-Glo ATP luminescence, 48-72 h; max response: stronger effect = lower value
In short: as §1

C33A = experiment: Primary qHTS to identify gynecologic anti-cancer compounds using libraries of approved drugs and bioactive compounds (AID 1345084); settings: Gynecologic cancer cell panel viability, ATPlite luminescence, 48 h; series mostly up to 57.5 µM; also: nearly all actives have a fitted effect of over 55% in size; also: potency is read from the fitted curve at half-maximal effect; as to activity change, negative = cytotoxicity: % is scaled to controls: 0 for no effect and ±100 for the full control effect
In short: (§2)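 Cells, 1,000 per well, plated 16 h, then exposed 48 h at 37 C to compounds. Viability by ATPlite luminescence after 15 min at room temperature.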

CAOV3 = experiment: as above; settings: Gynecologic cancer cell panel viability, ATPlite luminescence, 48 h; series mostly up to 57.5 µM
In short: as §2

CASKI = experiment: as above; settings: Gynecologic cancer cell panel viability, ATPlite luminescence, 48 h; series mostly up to 57.5 µM
In short: as §2

Hek293T = experiment: as above; settings: Gynecologic cancer cell panel viability, ATPlite luminescence, 48 h, control line for the selectivity index; series mostly up to 57.5 µM
In short: as §2

JEG-3 = experiment: as above; settings: Gynecologic cancer cell panel viability, ATPlite luminescence, 48 h; series mostly up to 57.5 µM
In short: as §2

Tov-21-G = experiment: as above; settings: Gynecologic cancer cell panel viability, ATPlite luminescence, 48 h; series mostly up to 57.5 µM
In short: as §2

Tov112D = experiment: as above; settings: Gynecologic cancer cell panel viability, ATPlite luminescence, 48 h; series mostly up to 57.5 µM
In short: as §2

[8] = target: Calcium and integrin-binding protein 1 (Homo sapiens) (UniProt Q99828); experiment: Primary qHTS for Identification of Calcium Integrin Binding Protein 1 (CIB1) Competitor (AID 1508620);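 also: GST tagged CIB1 binding a fluorescein labelled alphaIIb integrin peptide tracer; top concentration of the series differs between compounds; % is scaled to controls: 0 for no effect and ±100 for the full control effect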
Chain of Calcium and integrin-binding protein 1 (Homo sapiens) (Q99828 whole entry, looked up): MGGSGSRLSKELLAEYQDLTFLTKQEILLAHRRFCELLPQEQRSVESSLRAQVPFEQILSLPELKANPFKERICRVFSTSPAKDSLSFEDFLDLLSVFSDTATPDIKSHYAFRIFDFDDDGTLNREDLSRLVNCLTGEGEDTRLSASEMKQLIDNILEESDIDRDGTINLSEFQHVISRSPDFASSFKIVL
In short: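 CIB1-GST (1 uM final) and compound incubated 15 min at room temperature before adding FITC-alphaIIb peptide tracer (100 nM final). Competition for binding read by fluorescence polarization (ex 480, em 540) after another 15 min at room temperature.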

Es-2 = experiment: Primary qHTS to identify gynecologic anti-cancer compounds using libraries of approved drugs and bioactive compounds (AID 1345084); settings: Gynecologic cancer cell panel viability, ATPlite luminescence, 48 h; series mostly up to 57.5 µM; also: nearly all actives have a fitted effect of over 55% in size; also: potency is read from the fitted curve at half-maximal effect
In short: as §2

OV90 = experiment: as above; settings: Gynecologic cancer cell panel viability, ATPlite luminescence, 48 h; series mostly up to 57.5 µM
In short: as §2

PA-1 = experiment: as above; settings: Gynecologic cancer cell panel viability, ATPlite luminescence, 48 h; series mostly up to 57.5 µM
In short: as §2

Oc1ccc2c(c1)C13CCCC[C@H]1[C@@H](C2)N(CC1CCC1)CC3
inactive: Potency [1] | Potency [2] | Potency [3] | outcome [4] | Potency [5] | Potency [6] | Potency [7] | max response (CRL-7250) -16.2% | max response (NIH3T3) -7.5% | Potency (C33A) | Potency (CAOV3) | Potency (CASKI) | Potency (Hek293T) | Potency (JEG-3) | Potency (Tov-21-G) | Potency (Tov112D)

CCOP(=O)(OCC)Oc1ccc2c(C)cc(=O)oc2c1
inactive: Potency [1] | Potency [8] | Potency [2] | outcome [4] | Potency [5] | Potency [6] | Potency [7] | max response (CRL-7250) -4.98% | max response (NIH3T3) -21.6% | Potency (C33A) | Potency (CAOV3) | Potency (CASKI) | Potency (Es-2) | Potency (OV90) | Potency (PA-1) | Potency (Tov-21-G) | Potency (Tov112D)

COC(=O)[C@@]1(C)C(=O)C=C[C@]2(C)c3c(O)cc(C(C)C)cc3[C@H](O)[C@@H](OC(C)=O)C12 (stereo partly specified)
inactive: Potency [1] | Potency [8] | Potency [2] | Potency [3] | outcome [4] inactive [at 25.7 µM] | Potency [5] | Potency [6] | Potency [7] | outcome (CRL-7250) | max response (NIH3T3) -1.38% | Potency (C33A) | Potency (CAOV3) | Potency (CASKI) | Potency (Es-2) | Potency (Hek293T) | Potency (JEG-3) | Potency (OV90) | Potency (PA-1) | Potency (Tov-21-G) | Potency (Tov112D)

C[C@H]1CC[C@@H]2[C@@H](C)[C@H]3[C@H](C[C@H]4[C@@H]5CC=C6CC(O[C@@H]7O[C@H](CO)[C@@H](O)[C@H](O[C@@H]8O[C@H](CO)[C@@H](O)[C@H](O)[C@H]8O)[C@@H]7O[C@@H]7O[C@@H](C)[C@H](O)[C@@H](O)[C@H]7O)CC[C@]6(C)[C@H]5CC[C@]34C)N2C1 (stereo partly specified)
inactive: Potency [1] | Potency [8] | Potency [2] | Potency [3] | outcome [4] inactive [at 11.6 µM] | activity change, negative = thiol reactive [5] 134% [at 11.5 µM] | activity, negative = inhibition [6] -0.992% [at 11.6 µM] | max response (CRL-7250) -16.5% | outcome (NIH3T3) | activity change, negative = cytotoxicity (C33A) -12.6% [at 11.6 µM] | activity change, negative = cytotoxicity (CAOV3) 17.5% [at 11.6 µM] | activity change, negative = cytotoxicity (CASKI) 0.984% [at 11.6 µM] | activity change, negative = cytotoxicity (Es-2) -2.66% [at 11.6 µM] | activity change, negative = cytotoxicity (Hek293T) 11.3% [at 11.6 µM] | activity change, negative = cytotoxicity (JEG-3) -0.31% [at 11.6 µM] | activity change, negative = cytotoxicity (OV90) -5.29% [at 11.6 µM] | activity change, negative = cytotoxicity (PA-1) 7.63% [at 11.6 µM] | activity change, negative = cytotoxicity (Tov-21-G) -1.56% [at 11.6 µM] | activity change, negative = cytotoxicity (Tov112D) 5.33% [at 11.6 µM]

CN=C(NS(=O)(=O)c1ccc(Cl)cc1)N1C[C@H](c2ccccc2)C(c2ccc(Cl)cc2)=N1
inactive: Potency [1] | Potency [8] | Potency [3] | outcome [4] | Potency [5] | Potency [6] | Potency [7] | outcome (CRL-7250) | max response (NIH3T3) 4.13% | Potency (C33A) | Potency (CAOV3) | Potency (CASKI) | Potency (Es-2) | Potency (Hek293T) | Potency (JEG-3) | Potency (OV90) | Potency (PA-1) | Potency (Tov-21-G) | Potency (Tov112D)

CN1C(=O)[C@]23CC4C(C)(C)[C@@]5(C[C@@]41CN2CC[C@@]3(C)O)C(=O)Nc1c5ccc2c1OC=CC(C)(C)O2 (stereo partly specified)
inactive: Potency [8] | Potency [2] | outcome [4] | Potency [6] | Potency [7] | max response (CRL-7250) -5.32% | max response (NIH3T3) -0.852% | Potency (C33A) | Potency (CAOV3) | Potency (CASKI) | Potency (Es-2) | Potency (Hek293T) | Potency (JEG-3) | Potency (OV90) | Potency (PA-1) | Potency (Tov-21-G) | Potency (Tov112D)

CCCCOC(=O)c1ccnc2cc(C(OCCN3CCCCC3)c3ccccc3Cl)sc12 (stereo unspecified)
inactive: Potency [1] | Potency [8] | Potency [2] | Potency [3] | outcome [4] | Potency [6] | Potency [7] | max response (CRL-7250) -4.2% | max response (NIH3T3) -3.89% | Potency (C33A) | Potency (CAOV3) | Potency (CASKI) | Potency (Es-2) | Potency (Hek293T) | Potency (JEG-3) | Potency (OV90) | Potency (PA-1) | Potency (Tov-21-G) | Potency (Tov112D)

CO[C@H]1C[C@H](O[C@H]2CC[C@]3(C=O)[C@H]4CC[C@]5(C)[C@@H](C6=CC(=O)OC6)CC[C@]5(O)[C@@H]4CC[C@]3(O)C2)O[C@H](C)[C@H]1O
inactive: Potency [1] | Potency [8] | Potency [2] | Potency [3] | outcome [4] inactive [at 25.7 µM] | Potency [5] | Potency [6] | Potency [7] | outcome (NIH3T3)
active: Potency (CRL-7250) 112 nM | Potency (C33A) 100 nM | Potency (CAOV3) 199 nM | Potency (Es-2) 141 nM | Potency (Hek293T) 224 nM | Potency (OV90) 891 nM | Potency (PA-1) 141 nM | Potency (Tov-21-G) 141 nM | Potency (Tov112D) 89.1 nM

CCC(C)C1NC(=O)C(C(C)=O)=C1O (stereo unspecified)
inactive: Potency [1] | Potency [8] | Potency [2] | Potency [3] | outcome [4] | Potency [5] | Potency [6] | Potency [7] | max response (CRL-7250) -9.18% | Potency (C33A) | Potency (CAOV3) | Potency (CASKI) | Potency (Es-2) | Potency (Hek293T) | Potency (JEG-3) | Potency (OV90) | Potency (PA-1) | Potency (Tov-21-G) | Potency (Tov112D)

CCC1CN2CCC3(C(=O)Nc4cccc(O)c43)C2CC1/C(=C/OC)C(=O)OC (stereo unspecified)
inactive: Potency [1] | Potency [8] | Potency [2] | Potency [3] | outcome [4] | Potency [5] | Potency [6] | Potency [7] | max response (CRL-7250) -15.5% | max response (NIH3T3) 4.67% | Potency (C33A) | Potency (CAOV3) | Potency (CASKI) | Potency (Es-2) | Potency (Hek293T) | Potency (JEG-3) | Potency (OV90) | Potency (PA-1) | Potency (Tov-21-G) | Potency (Tov112D)

C[C@]12CC[C@@H](O[C@@H]3O[C@H](CO)[C@@H](O)[C@H](O)[C@H]3O)C[C@@]1(O)CCC1C2CC[C@]2(C)[C@@H](C3=CC(=O)OC3)CC[C@]12O (stereo partly specified)
inactive: Potency [1] | Potency [8] | Potency [2] | Potency [3] | outcome [4] | Potency [6] | Potency [7] | outcome (NIH3T3)
active: Potency (CRL-7250) 126 nM | Potency (C33A) 199 nM | Potency (CAOV3) 501 nM | Potency (Es-2) 355 nM | Potency (Hek293T) 199 nM | Potency (OV90) 1120 nM | Potency (PA-1) 355 nM | Potency (Tov-21-G) 178 nM | Potency (Tov112D) 112 nM
